Experimental data published in PubChem BioAssay (NCI).
Compounds without any hit were thinned out: in the full panel of roughly 79,000, 15% have a hit. The source made the active and inactive calls. No stated cut-off is given here; in the data, active means growth inhibition above about 70%; inactive means the rest.

Key:
[1] = NCI Yeast Anticancer Drug Screen. Data for the rad52 strain (AID 147);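 further: 0% = growth of vehicle-treated control cultures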; conditions: S. cerevisiae rad52 mutant growth inhibition, active compounds read high
Summary of the method: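 Measured: yeast growth inhibition. System: strain with a defined DNA damage repair alteration. Reference: vehicle-treated control cultures.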

[2] = NCI Yeast Anticancer Drug Screen. Data for the wt1 strain (AID 149);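 further: 0% = growth of vehicle-treated wt1 cultures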; conditions: S. cerevisiae wt1 strain (SPY 50644) growth inhibition, active compounds read high
Summary of the method: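 The wt1 strain was treated with compounds, and growth was compared with vehicle-treated cultures to give inhibition.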

[3] = NCI Yeast Anticancer Drug Screen. Data for the rad50EPP+ strain (AID 151);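 further: 0% = growth of vehicle-treated control cultures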; conditions: S. cerevisiae rad50 mutant strain, active compounds read high
Summary of the method: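 One strain with a rad50 alteration (rad50EPP+) was compound-treated, its growth then compared to that of vehicle controls.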

[4] = NCI Yeast Anticancer Drug Screen. Data for the mgt1 strain (AID 153); conditions: S. cerevisiae mgt1 mutant growth inhibition, active compounds read high
Summary of the method: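 After exposure of the mgt1 yeast mutant to compound, growth was measured and reported as inhibition compared with vehicle controls.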

[5] = NCI Yeast Anticancer Drug Screen. Data for the rad50 strain (AID 155);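 further: 0% = growth of vehicle-only cultures of the same strain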; conditions: S. cerevisiae rad50 strain growth inhibition, active compounds read high
Summary of the method: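 Cells are treated with compound, grown, and their growth is then scored against vehicle-only cultures of the same repair-deficient yeast strain.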

[6] = NCI Yeast Anticancer Drug Screen. Data for the mec2-1 strain (AID 157); conditions: S. cerevisiae mec2-1 strain, active compounds read high
Summary of the method: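 Test agents were screened against the mec2-1 yeast strain, with defined DNA repair or cell cycle alteration. Growth was scored as inhibition against vehicle-only controls.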

[7] = NCI Yeast Anticancer Drug Screen. Data for the rad14 strain (AID 159);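 further: 0% = growth of vehicle-treated control cultures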; conditions: S. cerevisiae rad14 strain growth inhibition, active compounds read high
Summary of the method: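 Readout: yeast growth inhibition, referenced to vehicle-only cultures. Strain bears a defined alteration in DNA damage repair.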

[8] = NCI Yeast Anticancer Drug Screen. Data for the sgs1 mgt1 strain (AID 161);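 further: 0% = growth of cultures given vehicle only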; conditions: S. cerevisiae sgs1 mgt1 strain, active compounds read high
Summary of the method: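 Genetically altered yeast, compound exposure, growth inhibition relative to vehicle.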

[9] = NCI Yeast Anticancer Drug Screen. Data for the CLN2oe strain (AID 163);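 further: 0% = growth of vehicle-only control cultures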; conditions: S. cerevisiae CLN2oe strain, active compounds read high
Summary of the method: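 Here, growth inhibition in a cell-cycle-altered yeast strain after compound exposure was quantified against vehicle control growth.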

[10] = NCI Yeast Anticancer Drug Screen. Data for the cln2 rad14 strain (AID 165);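 further: 0% = growth equal to vehicle treated cultures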; conditions: S. cerevisiae cln2 rad14 strain, active compounds read high
Summary of the method: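 Growth of compound-exposed yeast (cln2 rad14 genotype) measured and expressed as inhibition relative to vehicle.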

[11] = NCI Yeast Anticancer Drug Screen. Data for the bub3 strain (AID 167); conditions: S. cerevisiae bub3 mutant strain, active compounds read high
Summary of the method: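 Part of a panel of yeast mutants defective in DNA damage repair or cell cycle regulation. Each strain is grown with compound, and inhibition is calculated relative to solvent-treated cultures.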

[12] = NCI Yeast Anticancer Drug Screen. Data for the wt2 strain (AID 169);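 further: 0% = growth of vehicle-treated yeast cultures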; conditions: S. cerevisiae wt2 strain growth inhibition, active compounds read high
Summary of the method: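 Genetically defined yeast strains from a DNA-repair/cell-cycle panel were used. Compound-exposed yeast growth was measured, and the inhibition was calculated relative to vehicle treatment.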

[13] = NCI Yeast Anticancer Drug Screen. Data for the mlh1 strain (AID 171);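 further: 0% = growth of vehicle-treated control cultures of the same strain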; conditions: S. cerevisiae mlh1 strain growth inhibition, active compounds read high
Summary of the method: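 Here the genetically defined yeast mutant is grown with each compound, and the extent to which its growth falls below that of vehicle-exposed cells is reported.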

[14] = NCI Yeast Anticancer Drug Screen. Data for the sgs1 strain (AID 173);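 further: 0% = growth of vehicle-only control cultures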; conditions: S. cerevisiae sgs1 mutant, active compounds read high
Summary of the method: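 Relative growth inhibition, referenced to vehicle, was determined in a yeast strain with a defined alteration affecting DNA damage repair or cell cycle control after compound exposure.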

[15] = NCI Yeast Anticancer Drug Screen. Data for the mlh1 rad18 strain (AID 175); conditions: S. cerevisiae mlh1 rad18 strain growth inhibition, active compounds read high
Summary of the method: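 In this whole-cell yeast screen, a strain with altered DNA damage repair is challenged with compound, and its growth is measured against matched vehicle-treated controls.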

[16] = NCI Yeast Anticancer Drug Screen. Data for the rad18 strain (AID 177); conditions: S. cerevisiae rad18 mutant growth inhibition, active compounds read high
Summary of the method: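 Screen uses a yeast strain with a defined lesion in DNA damage repair; compound effect is read as loss of growth compared to untreated vehicle cultures.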

[17] = at 5.0 µM (retest, dose inferred, filed as 0.5)
[18] = at 50.0 µM (retest, dose inferred, filed as 5.0)

Measured: growth inhibition

CC(=O)C1(O)Cc2c(O)c3c(c(O)c2C(OC2CC(N)C(O)C(C)O2)C1)C(=O)c1ccccc1C3=O (stereo not given)
inactive: [2]; at 1.2 µM 25% | [2]; at 3.7 µM 31% | [3]; at 1.2 µM 55% | [4]; at 1.2 µM 4% | [4]; at 3.7 µM 45% | [5]; [17] 24% | [6]; at 1.2 µM 15% | [6]; at 3.7 µM 50% | [6]; [17] -32% | [6]; [18] 47% | [7]; at 1.2 µM -4% | [7]; at 3.7 µM 33% | [8]; [17] -25% | [8]; [18] 65% | [9]; at 1.2 µM -1% | [9]; at 3.7 µM 46% | [10]; [17] -15% | [10]; [18] 41% | [11]; at 1.2 µM -7% | [11]; at 3.7 µM 8% | [11]; [17] -42% | [11]; [18] 16% | [12]; at 1.2 µM 2% | [12]; at 3.7 µM 27% | [13]; at 1.2 µM 1% | [13]; at 3.7 µM 22% | [14]; at 1.2 µM -14% | [14]; at 3.7 µM 60% | [15]; [17] -33% | [15]; [18] 54% | [16]; at 1.2 µM 1% | [16]; at 3.7 µM 60%
active: [1]; at 1.2 µM 82% | [1]; at 3.7 µM 92% | [1]; at 11.0 µM 95% | [1]; at 33.0 µM 96% | [1]; at 100.0 µM 97% | [2]; at 11.0 µM 88% | [2]; at 33.0 µM 96% | [2]; at 100.0 µM 98% | [3]; at 3.7 µM 92% | [3]; at 11.0 µM 97% | [3]; at 33.0 µM 98% | [3]; at 100.0 µM 98% | [4]; at 11.0 µM 92% | [4]; at 33.0 µM 97% | [4]; at 100.0 µM 98% | [5]; at 1.2 µM 86% | [5]; at 3.7 µM 92% | [5]; at 11.0 µM 94% | [5]; at 33.0 µM 97% | [5]; [18] 85% | [5]; at 50.0 µM 89.4% | [5]; at 100.0 µM 98% | [6]; at 11.0 µM 90% | [6]; at 33.0 µM 95% | [6]; at 50.0 µM 92.9% | [6]; at 100.0 µM 98% | [7]; at 11.0 µM 89% | [7]; at 33.0 µM 96% | [7]; at 100.0 µM 97% | [8]; at 50.0 µM 91% | [9]; at 11.0 µM 93% | [9]; at 33.0 µM 98% | [9]; at 100.0 µM 99% | [10]; at 50.0 µM 87.9% | [11]; at 11.0 µM 91% | [11]; at 33.0 µM 97% | [11]; at 50.0 µM 90.2% | [11]; at 100.0 µM 98% | [12]; at 11.0 µM 93% | [12]; at 33.0 µM 98% | [12]; at 100.0 µM 99% | [13]; at 11.0 µM 90% | [13]; at 33.0 µM 96% | [13]; at 100.0 µM 98% | [14]; at 11.0 µM 93% | [14]; at 33.0 µM 97% | [14]; at 100.0 µM 98% | [16]; at 11.0 µM 94% | [16]; at 33.0 µM 96% | [16]; at 100.0 µM 98%

CN(CC(=O)O)c1ccc(/C=C/c2ccnc3ccccc23)cc1
inactive: [1]; at 1.2 µM -3% | [1]; at 3.7 µM -5% | [1]; at 11.0 µM -2% | [1]; at 33.0 µM 13% | [1]; at 100.0 µM 41% | [2]; at 1.2 µM -2% | [2]; at 3.7 µM -3% | [2]; at 11.0 µM -4% | [2]; at 33.0 µM -8% | [2]; at 100.0 µM -6% | [3]; at 1.2 µM -9% | [3]; at 3.7 µM 3% | [3]; at 11.0 µM 8% | [3]; at 33.0 µM 35% | [4]; at 1.2 µM 0% | [4]; at 3.7 µM 0% | [4]; at 11.0 µM -2% | [4]; at 33.0 µM -2% | [4]; at 100.0 µM 39% | [5]; at 1.2 µM -1% | [5]; at 3.7 µM -1% | [5]; [17] 23% | [5]; at 11.0 µM 2% | [5]; at 33.0 µM 11% | [5]; [18] 24% | [5]; at 50.0 µM 14.7% | [5]; at 100.0 µM 31% | [6]; at 1.2 µM -5% | [6]; at 3.7 µM -4% | [6]; [17] 6% | [6]; at 11.0 µM -5% | [6]; at 33.0 µM -3% | [6]; [18] 12% | [6]; at 50.0 µM 33.5% | [6]; at 100.0 µM 16% | [7]; at 1.2 µM -3% | [7]; at 3.7 µM -5% | [7]; at 11.0 µM -2% | [7]; at 33.0 µM 6% | [7]; at 100.0 µM 32% | [8]; [17] 5% | [8]; at 50.0 µM 59.2% | [9]; at 1.2 µM -3% | [9]; at 3.7 µM -4% | [9]; at 11.0 µM -9% | [9]; at 33.0 µM -15% | [9]; at 100.0 µM -12% | [10]; [17] -2% | [10]; [18] 22% | [10]; at 50.0 µM -46.4% | [11]; at 1.2 µM -3% | [11]; at 3.7 µM -4% | [11]; [17] 6% | [11]; at 11.0 µM -5% | [11]; at 33.0 µM -8% | [11]; [18] 20% | [11]; at 50.0 µM 51.9% | [11]; at 100.0 µM 12% | [12]; at 1.2 µM -4% | [12]; at 3.7 µM -4% | [12]; at 11.0 µM -5% | [12]; at 33.0 µM -3% | [12]; at 100.0 µM 37% | [13]; at 1.2 µM -1% | [13]; at 3.7 µM 2% | [13]; at 11.0 µM 3% | [13]; at 33.0 µM 7% | [13]; at 100.0 µM 41% | [14]; at 1.2 µM -2% | [14]; at 3.7 µM 0% | [14]; at 11.0 µM 4% | [14]; at 33.0 µM 22% | [14]; at 100.0 µM 65% | [15]; [17] 30% | [15]; at 50.0 µM 50.4% | [16]; at 1.2 µM 1% | [16]; at 3.7 µM 5% | [16]; at 11.0 µM 10%
active: [3]; at 100.0 µM 83% | [8]; [18] 80% | [15]; [18] 88% | [16]; at 33.0 µM 78% | [16]; at 100.0 µM 91%
